This is a sample that favours compounds with a hit; in the whole collection about 6% have one here.
D1 antag: blocks dopamine activation of the human D1 receptor. P21728. HEK293 TREx D1 cells, calcium flux, dopamine EC80; hits give low values. 360,000 compounds, 3.2% hits. activity change, negative = inhibition, % at 10 µM; in the data active = activity change below about -30%
Target sequence (P21728 whole entry, looked up): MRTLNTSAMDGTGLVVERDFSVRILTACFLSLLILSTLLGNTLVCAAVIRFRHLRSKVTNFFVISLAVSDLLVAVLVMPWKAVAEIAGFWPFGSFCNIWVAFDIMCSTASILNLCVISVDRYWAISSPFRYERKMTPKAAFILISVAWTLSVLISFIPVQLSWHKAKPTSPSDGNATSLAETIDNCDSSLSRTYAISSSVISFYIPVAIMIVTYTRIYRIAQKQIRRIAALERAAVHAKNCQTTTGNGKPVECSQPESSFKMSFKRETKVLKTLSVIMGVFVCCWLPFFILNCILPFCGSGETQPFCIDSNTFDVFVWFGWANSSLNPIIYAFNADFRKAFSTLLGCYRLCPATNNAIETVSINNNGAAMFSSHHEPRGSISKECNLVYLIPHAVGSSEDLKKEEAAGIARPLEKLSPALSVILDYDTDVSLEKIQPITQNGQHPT
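HEK293 T-REx cells expressing inducible, force-coupled D1 receptor; no-wash Ca dye, 30–90 min RT. Cmpd → 180 s read at 1 Hz → EC80 DA → 180 s read.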
D1 potentiator: enhances dopamine response at the human D1 receptor. potentiation, % at 10 µM. HEK293 TREx D1 cells, calcium flux, dopamine EC20 potentiation. P21728. 360,000 compounds, 0.036% hits; in the data active = potentiation above about 30%
DRD3 antagonist: blocks the human D3 dopamine receptor; D3R cells, DiscoveRx beta-arrestin luminescence, antagonist mode; hits give low values; max response, negative = inhibition, %; 360,000 compounds, 2.5% hits; AID 652054; in the data active = max response below about -50%; inconclusive = no clear call, values can overlap the other calls
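Cells expressing the human receptor were seeded at 1500 cells/well, incubated overnight at 37 degrees C in 5% CO2, then exposed to library compounds with dopamine controls for 90 minutes at 37 degrees C before luminescent detection.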
Chronic BCR inh: blocks chronic active B-cell receptor signaling | ABC-DLBCL IkBa-CBG/CBR reporter, luminescence ratio, 4 h | Potency, µM (highest dose often 46.1 µM), usual class: inhibitors | 340,000 compounds, 0.05% hits; active = well fitted inhibition curve with a large enough effect in the signal ratio, with a control signal flat, not every such curve was filed as active; inconclusive = small, poorly fitted or top-dose-only effect, or effect the other way, or a change in a side signal; the % refers to the signal ratio
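TMD8 ABC-DLBCL cells carrying doxycycline-inducible green luciferase fused to IkappaBalpha plus unfused red luciferase were exposed to compounds (up to 46 uM) for 4 hrs at 37C. Activity came from the overlap-corrected green/red luminescence ratio.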
D1 agonist: human D1 receptor agonism; HEK293 T-REx D1 cells, calcium flux, agonist mode; 360,000 compounds, 1% hits; AID 504660; activation, % at 2 µM; P21728; in the data active = activation above about 30%
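Inducible HEK293 T-REx D1 cells, force-coupled to calcium signalling, were plated at 4000 cells/well with tetracycline and held overnight at 30 C. After no-wash calcium dye loading, compound-evoked calcium rise over 180 s flagged agonists.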
D3 ag: activates the human D3 dopamine receptor | D3R DiscoveRx beta-arrestin cells, luminescence, 90 min | max activation, % | 410,000 compounds, 0.58% hits | AID 652048 | P35462; in the data active = max activation above about 30%
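Cells at 1500/well, incubated overnight, then treated with pinned compounds (dopamine as control) for 90 min at 37 degrees C. DiscoveRx reagent added for 30 - 60 minutes at room temperature; luminescence read.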
Large screens that a line does not name were inactive.

C#CCCCCCCC#CCN(C)C	DRD3 antagonist -58, Chronic BCR inh inconclusive
CCCCN1CCc2c(c3ccccc3n2Cc2ccccc2)C1	DRD3 antagonist -93
Cc1cccc(N=Nc2ccc(O)c3ncccc23)c1	DRD3 antagonist -101, Chronic BCR inh inconclusive
Cc1ccc(S(=O)(=O)N2CCCc3cc(NC(=O)c4ccc(Cl)cc4)ccc32)cc1	none (no result: DRD3 antagonist, Chronic BCR inh)
COc1ccc(C(=O)N(Cc2cc(OC)c(OC)c(OC)c2)CC2CCCO2)cc1 (centres undefined)	none (no result: DRD3 antagonist, Chronic BCR inh)
Nc1nc2c(ncn2[C@@H]2O[C@H](CNCc3cnc(N4CCOCC4)nc3)[C@@H](O)[C@H]2O)c(=O)[nH]1	none (no result: D1 antag, D1 potentiator, Chronic BCR inh, D1 agonist)
CC(C)(C)N=C1NC(=NC(C)(C)C)c2ccccc21	D1 antag -41
CC(=O)Nc1c(C)ccc2nsnc12	DRD3 antagonist -77.1
O=C(COc1ccc(Cl)cc1Cl)NC(=S)Nc1ccc(CN2CCOCC2)cc1	D1 antag -40, Chronic BCR inh inconclusive
COc1ccccc1C(NC(=O)C1CCN(CCOc2ccc(Cl)cc2)CC1)c1ccccn1 (centres undefined)	DRD3 antagonist -78 (no result: D1 antag, D1 potentiator, Chronic BCR inh, D1 agonist)
Cc1c(C(=O)NCCSCc2c(Cl)cccc2Cl)cccc1[N+](=O)[O-]	D1 antag -32, D1 agonist 44
COc1ccc(S(=O)(=O)N(C)c2ccc(C(=O)N3CCOCC3)cc2)cc1	Chronic BCR inh inconclusive
O=C(NCCCN1CCN(Cc2ccccc2Cl)CC1)Nc1ccccc1	none
COc1ccccc1-c1noc(CCC(=O)N2CCN(c3cc(C)ccc3C)CC2)n1	Chronic BCR inh inconclusive, D3 ag 49 (no result: D1 antag, D1 potentiator, D1 agonist)
CCC1Nc2ncnc(N3CCN(c4ccccc4)CC3)c2N(Cc2ccc(OC)cc2)C1=O (centres undefined)	DRD3 antagonist -149
Cc1ccc(NC(=O)CSc2nc3nc(C)c(Br)cc3[nH]2)cc1F	D1 antag -30.8
COCCNC(=O)CCc1c(C)nc2c(-c3ccc(F)cc3)c(C)nn2c1C	none
O=C(O)c1cc(-c2ccc(/C=c3\sc4nc5ccc(Br)cc5n4c3=O)o2)ccc1Cl	D1 agonist 36 (no result: DRD3 antagonist, D3 ag)
COc1ccc(-c2csc(NC(=O)c3ccccc3NS(=O)(=O)c3ccc(F)c(F)c3)n2)cc1	D1 antag -49, Chronic BCR inh inconclusive
Cc1ccc(C)c(N2CCN(C(=O)CCCOc3cc(=O)n(C)c4ccccc34)CC2)c1	Chronic BCR inh inconclusive, D3 ag 79
CCC1Nc2ncnc(N3CCOCC3)c2N(Cc2ccc(OC)cc2)C1=O (centres undefined)	none (no result: D1 antag, D1 potentiator, D1 agonist)
CC(=O)NN1C(=O)/C(=C/c2ccc(Br)o2)SC1=S	Chronic BCR inh inconclusive
CCOC(=O)N1CCN(C(=O)COc2ccc3c(c2)C(=O)CC2(CCN(C(C)=O)CC2)O3)CC1	none
CC(=O)Nc1cccc(C(=O)/C=C/c2ccc(/C=C/C(=O)c3cccc(NC(C)=O)c3)cc2)c1	Chronic BCR inh inconclusive (no result: DRD3 antagonist, D3 ag)
COc1ccccc1NC(=O)c1oc2ccccc2c1NC(=O)c1ccc(S(=O)(=O)N(C)C)cc1	none (no result: DRD3 antagonist, Chronic BCR inh)
CCC(=O)N1CCc2cc(S(=O)(=O)NC(C(=O)Nc3cc(OC)cc(OC)c3)C(C)C)ccc21 (centres undefined)	none (no result: DRD3 antagonist, Chronic BCR inh)
CCOc1ccccc1NC(=O)C(=O)Nc1ccc2nc3n(c(=O)c2c1)CCCCC3	none (no result: DRD3 antagonist, Chronic BCR inh)
CCCCN(CC)CCCNC(=O)Nc1sc2nc3n(c(=O)c2c1C)CCC(C)CC3 (centres undefined)	none (no result: DRD3 antagonist, Chronic BCR inh)
CCc1ccc(-n2c(Cc3ccccc3)nnc2SCc2nc(-c3cccs3)no2)cc1	D1 antag -37, D1 agonist 84 (no result: DRD3 antagonist, Chronic BCR inh)
Cc1cccc(CCN2CCN=C2Nc2ccccc2)c1	D1 antag -40, DRD3 antagonist -56, D1 agonist 46
CCNC(=O)C1(C)CCN1CCC(=O)c1ccc(Br)cc1 (centres undefined)	D3 ag 73 (no result: D1 antag, D1 potentiator, Chronic BCR inh, D1 agonist)
COc1ccc(N=Nc2[nH]c3ccc(C)cc3c2O)cc1	none
COc1cc(-c2nc3ccc(C)cn3c2NCc2ccccc2)ccc1SC1CCCCC1	none
CC(=O)N(c1cccc(Br)c1)C1C=CS(=O)(=O)C1 (centres undefined)	DRD3 antagonist -67
Cc1ccc(NC(=O)Nc2cccs2)c(C)c1	D1 antag -41 (no result: DRD3 antagonist, Chronic BCR inh)
Fc1ccccc1N1CCN(c2ncnc3onc(-c4ccc(Cl)cc4)c23)CC1	none (no result: DRD3 antagonist, Chronic BCR inh)
COCCN1C[C@@H](CO)O[C@@H](n2cnc3c(NCc4ccc(F)cc4)ncnc32)C1	none (no result: D1 antag, D1 potentiator, Chronic BCR inh, D1 agonist)
Cc1c(CNC2CCCCC2)c(C(=O)O)c(C)n1Cc1c(F)cccc1Cl	none (no result: DRD3 antagonist, Chronic BCR inh)
Cc1ccccc1S(=O)(=O)Oc1ccccc1C(=O)Oc1ccccc1	D1 antag -31
Cc1ccccc1-n1sc2cc(F)ccc2c1=O	Chronic BCR inh inconclusive, D1 agonist 32
CCN(CC)CCCNC(=O)C(=O)Nc1ccc2nc3n(c(=O)c2c1)CCCCC3	none (no result: DRD3 antagonist, Chronic BCR inh)
N#CC(C#N)=C/C(C#N)=C(/N)N1CCN(c2ccc(Cl)cc2)CC1	D1 antag -40
CCCOc1ccc(N2C(=O)CC(N3CCN(c4nc5ccccc5s4)CC3)C2=O)cc1 (centres undefined)	D1 antag -31
CCCC[C@@H]1CNC(=O)C(=O)N1CCCC	none (no result: D1 antag, D1 potentiator, Chronic BCR inh, D1 agonist)
CCOc1ccccc1N1CCN(C(=O)c2cc[n+]([O-])cc2)CC1	DRD3 antagonist -63
COc1cccc(NC(=O)Cn2c(=O)n(-c3ccc(C)cc3)c(=O)c3ccc(C(=O)NCc4ccco4)cc32)c1	none (no result: DRD3 antagonist, Chronic BCR inh)
COc1ccc(C(C[N+](=O)[O-])c2c(C)cc3ccccn23)cc1 (centres undefined)	none
COC(/C=C/Nc1ccc(OC)cc1)=C(C#N)C#N	none
COc1ccc(NC(=O)Cn2ccn(-c3ccccc3)c(=O)c2=O)cc1	none (no result: DRD3 antagonist, Chronic BCR inh)
CCOC(=O)c1c(NC(=O)CSc2ncccn2)sc2c1CC(C)(C)NC2(C)C	none
CCCCOc1ccc(C(C)NC(=O)c2cccc(Nc3nc4ccccc4n4nnnc34)c2)cc1 (centres undefined)	none (no result: DRD3 antagonist, Chronic BCR inh)
COc1cccc(-c2nnc(SCC(=O)NC3CCS(=O)(=O)C3)n2C)c1 (centres undefined)	D1 antag -35
O=C(CN1CCC(n2nnc3cc(F)ccc32)CC1)NC1CC1	D1 antag -48.6, DRD3 antagonist -56.7
CC(=O)Nc1cnc(NC(=O)c2cccc(F)c2)cc1C	D1 antag -36, Chronic BCR inh inconclusive
CC(NN)c1ccccc1 (centres undefined)	none (no result: D1 antag, D1 potentiator, DRD3 antagonist, Chronic BCR inh, D1 agonist)
O=C1Nc2c(Cl)cccc2C1=O	DRD3 antagonist inconclusive (no result: D1 antag, D1 potentiator, Chronic BCR inh, D1 agonist)
O=C(CNC(=O)Cc1ccccc1)NCc1cccc(C(F)(F)F)c1	Chronic BCR inh inconclusive (no result: D1 potentiator)
CCCCCCCCCCCCCC[N+](C)(C)Cc1ccccc1	none (no result: D1 antag, D1 potentiator, DRD3 antagonist, Chronic BCR inh, D1 agonist)

High-throughput results (PubChem BioAssay)
